Our source for the activity change, negative = inhibition and Potency values is PubChem BioAssay AID651784 (National Center for Advancing Translational Sciences (NCATS), 2012).

Structures are written as SMILES. Results filed as inconclusive are left out. The source made the active and inactive calls. The call rests on the fitted dose curve; in most records, active means well fitted inhibition curve with a large enough effect; inconclusive means small, poorly fitted or top-dose-only effect; inactive means no such curve, though single readings can be large or run the other way.
Potency means the concentration at half of the fitted maximal effect.

The nature of this experiment: Acumen qHTS Assay for Inhibitors of the mTORC1 Signaling Pathway in MEF (Tsc2-/-, p53-/-) Cells: Hit Validation.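 Further: phospho-rpS6 Ser235/236 immunofluorescence normalized to propidium iodide cell count; nearly all actives have a fitted effect of over 65% in size.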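 On activity change, negative = inhibition: cells exposed to compound for 24 hours; plate controls were DMSO for no effect and 7.5 nM rapamycin control for full effect.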 The conditions noted are these: Acumen imaging; activity change, negative = inhibition: at 37.3 µM (top of the series).
For the compound `COc1cc(C(=O)N(CCCN(C)C)c2nc3c(OC)cccc3s2)cc(OC)c1OC`, the activity change, negative = inhibition was 19.6%. Consider `CCOCc1cc(CN2CCN(c3ccccc3OC)CC2)c(O)c2ncccc12`, for which the Potency is 5.21 µM (active). For `CC(C)c1ccc(NS(=O)(=O)c2ccc3nc(-c4ccccc4)[nH]c3c2)cc1`, the activity change, negative = inhibition is -0.821%. Take `O=C(Nc1ccccc1F)c1nc(S(=O)(=O)Cc2ccccc2F)ncc1Cl`: the Potency was 2.93 µM (active). Still for that read-out and setting: to `O=C(Nc1ccc(F)c(F)c1)c1ccc(F)c(S(=O)(=O)N2CCC3(CC2)OCCO3)c1` belongs 10.4 µM (active).

In the case of `COc1ccc(C(=O)N2CCN(C(=O)COc3ccc(Br)cc3)CC2)cc1OC`, the activity change, negative = inhibition was -17.7%.

For the compound `O=C(NCCN1CCN(c2cccc(Cl)c2)CC1)Nc1ccccc1C(F)(F)F`, the activity change, negative = inhibition was -3.27%.

For `O=C(Nc1ccccc1)N(Cc1cccc(Cl)c1)c1ccccn1`, the activity change, negative = inhibition was 14.8%. `COC(=O)CN1C(=O)C(C)(C)c2cc(S(=O)(=O)Nc3ccc(Br)cc3F)ccc21`: the Potency was 9.27 µM (active).

Turning to `CCOc1ccc(CCNCc2c(C(=O)O)n(Cc3ccc(C)cc3)c3cc(OC)ccc23)cc1`, the activity change, negative = inhibition was -26.5%. Regarding `CCOc1c(Br)cc(C2CC(=O)Nc3cc4c(cc32)OCO4)cc1OC` (configuration not stated), the activity change, negative = inhibition is -47.7%.

As to `COC(=O)c1ccccc1NC(=O)Cn1c(=O)n(-c2ccc(C)cc2)c(=O)c2ccccc21`, the Potency is 5.85 µM (active).

Turning to `Cc1ccccc1OCCn1c(=N)n(C(C)C)c2ccccc21`, the Potency was 8.26 µM (active). `O=C(Nc1cccc(C(F)(F)F)c1)c1cnn(-c2cccc(F)c2)c1C1CCNCC1`: the activity change, negative = inhibition was -13.8%. In the case of `O=S(=O)(NCC(c1ccco1)N1CCN(c2ccc(F)cc2)CC1)c1ccccc1` (configuration not stated), the activity change, negative = inhibition stood at 12.9%. Turning to `CCCCNC(=O)CSc1nc2nc(C)c(Cc3ccccc3C)c(C)n2n1`, the activity change, negative = inhibition was 7.74%. On to `CCS(=O)(=O)c1ncc(Cl)c(C(=O)NCc2ccc(OC)cc2)n1`, for which the Potency is 6.56 µM (active). In the case of `O=C(Nc1cccc(NC(=O)c2ccccc2Cl)c1)c1cccc(Br)c1`, the activity change, negative = inhibition was -1.41%.

As to `O=C(CCOc1ccccc1)N(Cc1cccnc1)c1nc2c(F)cccc2s1`, the Potency is 11.7 µM (active). As to `O=C(Nc1ccc2oc(-c3cc(Br)ccc3Cl)nc2c1)c1cc2ccccc2o1`, the activity change, negative = inhibition was -105%. `COc1ccccc1N1CCN(Cc2cc(COC(C)C)c3cccnc3c2O)CC1`: the Potency was 5.21 µM (active).

In the case of `COc1cc(CNc2ccc3c(c2)ncn3C(C)C)cc(OC)c1OC`, the activity change, negative = inhibition is -25.9%.

Turning to `Cc1ccc(-c2nnc(C3CCN(S(=O)(=O)c4ccc(C)c(C)c4)CC3)o2)cc1`, the activity change, negative = inhibition is -7.22%. Same read-out and setting: to `COc1ccc(CNC(=O)C2CCN(c3nc4ccc(C)cc4[nH]3)CC2)cc1` belongs 22.4%. With `CCOc1cccc(C2CC(=O)Nc3cc4c(cc32)OCCO4)c1` (configuration not stated), the activity change, negative = inhibition is -113%. In the case of `Cc1ccc(NC(=O)c2nc(S(=O)(=O)Cc3ccc(F)cc3)ncc2Cl)cc1C`, the Potency is 11.7 µM (active). For `CCOc1ccccc1NC(=O)CSc1cc(=O)n(CC)c2ccccc12`, the activity change, negative = inhibition is 1.04%.

For `CS(=O)(=O)N(CC(=O)NCCc1ccccc1)c1cc(C(F)(F)F)ccc1Cl`, the activity change, negative = inhibition was determined as 30.3%. For the compound `COc1cccc(-c2oc3ccc(C)cc3c(=O)c2O)c1`, the activity change, negative = inhibition was -44.4%. In the case of `Cc1cccc(NC(=O)c2nc(S(C)(=O)=O)ncc2Cl)c1`, the Potency is 2.07 µM (active). On to `Cc1cccc(-c2nc3c(cnn3-c3ccccc3)c(=O)n2-c2ccc(Br)cc2)c1`, for which the activity change, negative = inhibition is -37.3%. With `Cc1c(C(=O)OC2CCC(C)CC2)[nH]c2c1C(=O)CC(c1ccc(F)cc1)C2` (configuration not stated), the Potency was 1.04 µM (active). As to `CCCCCn1c(=N)n(CC(O)COc2cccc(C)c2)c2ccccc21` (configuration not stated), the Potency was 5.85 µM (active). On to `CCOc1ccccc1NC(=O)Cn1c(=O)n(CCC(=O)NCc2ccc3c(c2)OCO3)c(=O)c2ccccc21`, for which the activity change, negative = inhibition is -23.6%.

Turning to `O=C(Nc1ccc(Cl)cc1)c1cc(S(=O)(=O)N2CCCc3ccccc32)ccc1F`, the activity change, negative = inhibition was -18.3%. Turning to `CCC(C)S(=O)(=O)c1oc(-c2ccc(F)cc2)nc1S(=O)(=O)c1ccc(F)cc1` (configuration not stated), the Potency was 1.31 µM (active). Regarding `CCNC(=O)c1c(NC(=O)c2nc(S(=O)(=O)CC)ncc2Cl)sc2c1CCCC2`, the Potency was 1.31 µM (active).
